Measured values from PubChem BioAssay (NCATS).
Inconclusive results are not listed. Unmarked numbers belong to inactive results. The source made the active and inactive calls. The call rests on the fitted dose curve; in most records, active means well fitted inhibition curve with a large enough effect; inconclusive means small, poorly fitted or top-dose-only effect; inactive means no such curve, though single readings can be large or run the other way.

Assay: BET inhibitor-based combinations targeting novel dependencies in MECOM-rearranged (r) AML: UCSD-AML1 cell line (AID 2202235); further: nearly all actives have a fitted effect of over 40% in size;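 on viability (% of control): plate controls were DMSO vehicle wells for no effect and blank wells for full effect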
Details: UCSD-AML1 AML cells viability, CellTiter-Glo, 48 h; series mostly up to 46 µM; viability (% of control): at the top concentration
Source text: Ecotropic viral insertion site 1 (EVI1) is located on chromosome 3q26.2 as part of the MECOM (MDS and EVI1 complex) locus. Under normal hematopoiesis, EVI1 is a regulator of hematopoietic stem cell maintenance and self-renewal and EVI1 levels decrease as the cells differentiate. In approximately 5-10% of de novo acute myeloid leukemia (AML) EVI1 is aberrantly expressed, including Chromosomal inv(3)(q21;q26.2) or t(3;3)(q21;q26.2) alterations (MECOM-r) that account for about 50% of AML with EVI1 overexpression 31. AMLs with high levels of EVI1 have a poor prognosis and an overall survival time averaging between 10-14 months. EVI1 overexpression confers resistance in leukemia cells, highlighting the need to develop new targeted therapies for EVI1 overexpressing AMLs. Here, we performed an unbiased chemical drug screening by evaluating the single agent activity of a collection of 2,480 oncology-focused, approved and investigational drugs (NCATS Mechanism Interrogation Plates, MIPE v5.0) against a panel of seven AML cell lines. These included four MECOM-r cell-lines (AML-191, AML-194, UCSD-AML1 and HNT-34) and three non-MECOM-r AMLs (MV4-11, OCI-AML3 and SET-2). Exploiting the mechanistic redundancy built in the library, we identified target-level sensitivities in MECOM-r AML cells and relative activity as compared to other AML subtypes.
A collection of 2480 mechanistically annotated dugs (MIPE v5.0) was used to screen four 3q26.2 rearranged AML cell lines and three non-3q26.2 rearranged AML cell lines. This library purposely exploits redundancy by including multiple inhibitors of key onco-targets, while simultaneously encompassing mechanistic diversity, targeting more than 800 distinct mechanisms of action. Briefly, cells were seeded in 5 uL of growth media using a Multidrop Combi dispenser into 1536 well white polystyrene tissue culture treated plates (Corning) at a density of 500cells/well. For each cell-line, for each of the 2480 drugs in MIPE v5.0 library, an 11-point dose curve was generated via a 1536 pin-tool. Plates were incubated for 48 hr at standard incubator conditions, covered by a stainless steel gasketed lid to prevent evaporation. Cell viability was determined by luminescence based, Cell Titer Glo assay (Promega). In detail, 3 uL of Cell Titer Glo were added to each well and plates were incubated at room temperature for 15 min with a stainless-steel lid in place. Luminescence readings were taken using a Viewlux (PerkinElmer) with a 2 s exposure time per plate. Compound dose-response curves were normalized to DMSO and empty well controls on each plate. Quantitative drug activity data from dose-response curves was determined utilizing area Under the Curve (AUC) and Z-transformed AUC (Z-AUC, a mean-centering transformation applied to each individual cell-line screened).
Potency means the concentration at half of the fitted maximal effect.

| Compound | Potency | viability (% of control) |
| --- | --- | --- |
| Fc1ccc(-c2csc3ncnc(NCc4ccc5c(c4)OCO5)c23)cc1 | 20.9 µM (active) | – |
| CN1CC(=O)N2[C@H](c3ccc4c(c3)OCO4)c3[nH]c4ccccc4c3C[C@@H]2C1=O | – | 111% |
| COc1ccc(S(=O)(=O)N[C@@H](CNc2nc(C)nc(N3CCC(c4ccc5c(n4)NCCC5)CC3)c2C)C(=O)O)cc1 | – | 110% |
| CC1(C(=O)O)CCC2(C)CCC3(C)C(=CC(=O)C4C5(C)CCC(OC6OC(C(=O)O)C(O)C(O)C6OC6OC(C(=O)O)C(O)C(O)C6O)C(C)(C)C5CCC43C)C2C1 (stereo not given) | – | 104% |
| COc1ccc2c(c1)[C@]1(C[C@H]1c1ccc3c(/C=C/c4ccc(CN5C[C@@H](C)O[C@@H](C)C5)cc4)n[nH]c3c1)C(=O)N2 | 18.6 µM (active) | – |
| CC[C@H](CO)Nc1nc(NCc2ccccc2)c2ncn(C(C)C)c2n1 | 26.3 µM (active) | – |
| C[C@H]1[C@@H](OC(=O)CCC(=O)O)O[C@@H]2O[C@@]3(C)CC[C@@H]4[C@H](C)CC[C@@H]1[C@@]24OO3 | 8.33 µM (active) | – |
| O=C(c1ccc(F)c(F)c1Nc1ccc(I)cc1F)N1CC(O)([C@@H]2CCCCN2)C1 | 0.296 µM (active) | – |
| Cc1[nH]nc2ncc(C(=O)N3CCC[C@H]3c3ccc(Cl)cc3)cc12 | – | 118% |
| C[C@H](CCC(=O)O)[C@H]1CC[C@H]2[C@@H]3[C@H](O)C[C@@H]4C[C@H](O)CC[C@]4(C)[C@H]3CC[C@]12C | – | 104% |
| COc1ccc2c(c1)CC[C@@H]1[C@@H]2CC[C@]2(C)[C@@H](NCCCCCCN3C(=O)C=CC3=O)CC[C@@H]12 | – | 101% |
| CNC(=O)[C@@H](NC(=O)[C@H](CC(C)C)[C@H](O)C(=O)NO)C(C)(C)C | – | 118% |
| CC(C)C[C@H](NC(=O)c1cc2ccccc2s1)C(=O)N1CCN(C(=O)[C@H](CO)NS(=O)(=O)c2ccc(Cl)cc2Cl)CC1 | – | 112% |
| O=C(Nc1cnccc1Cl)N1CCN(Cc2ccc3c(c2)OC(F)(F)O3)CC1 | – | 103% |
| CC1(C)CC[C@]2(C(=O)O)CC[C@]3(C)C(=CC[C@@H]4[C@@]5(C)C[C@@H](O)[C@H](O)C(C)(C)[C@@H]5CC[C@]43C)[C@@H]2C1 | – | 109% |
| COc1ccc(CC2c3cc(OC)c(OC)cc3CC[N+]2(C)CCC(=O)OCCCCCOC(=O)CC[N+]2(C)CCc3cc(OC)c(OC)cc3C2Cc2ccc(OC)c(OC)c2)cc1OC (stereo not given) | – | 105% |
| CCCCN(CCCC)CCC(O)c1cc2c(Cl)cc(Cl)cc2c2cc(C(F)(F)F)ccc12 (stereo not given) | 26.3 µM (active) | – |
| Cn1cc(/C=C/C(=O)c2cccc(F)c2)cc1/C=C/C(=O)NO | 4.17 µM (active) | – |
| CC(=O)O/N=C1/C(c2c(O)[nH]c3cc(Br)ccc23)=Nc2ccccc21 | – | 114% |
| C[C@@H](O)[C@@H]1NC(=O)[C@H](CCCCN)NC(=O)[C@@H](Cc2c[nH]c3ccccc23)NC(=O)[C@H](Cc2ccccc2)NC(=O)[C@@H](NC(=O)[C@H](N)Cc2ccccc2)CSSC[C@@H](C(=O)N[C@H](CO)[C@@H](C)O)NC1=O | – | 98.5% [at 15.6 µM] |

| Compound | Potency | viability (% of control) |
| --- | --- | --- |
| CN1CCCN(C(=O)c2cccc(-c3ccc(/C=C4/C(=O)Nc5ccc(Cl)cc54)o3)c2)CC1 | 1.32 µM (active) | – |
| Cc1ccc(S(=O)(=O)Nc2cc(-c3ccc(C#N)s3)ccc2C)cc1 | 0.0661 µM (active) | – |
| O=C(NOCCO)c1ccc2cncn2c1Nc1ccc(I)cc1F | 1.32 µM (active) | – |
| COc1cc2nccc(Oc3ccc(NC(=O)c4cn(C(C)C)c(=O)n(-c5ccc(F)cc5)c4=O)cc3F)c2cc1OC | – | 100% |
| CCOC(=O)c1ccc(C#Cc2ccc3c(c2)C(C)(C)CCS3)nc1 | – | 91.7% |
| CCS(=O)(=O)c1ccc2oc(-c3ccc4ccccc4c3)nc2c1 | – | 95.1% |
| COc1cc(=C2C=c3ccccc3=N2)[nH]/c1=C/c1[nH]c(C)cc1C | 3.32 µM (active) | – |
| CCO[C@@H]1OC(=O)C[C@@H]1NC(=O)[C@@H]1CCCN2C(=O)CC[C@H](NC(=O)c3nccc4ccccc34)C(=O)N12 | – | 109% |
| O=C1S/C(=C\c2ccc(OCc3cccc(B(O)O)c3)cc2)C(=O)N1Cc1ccc(F)cc1 | – | 108% |
| Cc1ccc(-c2ncn(-c3ccc(Nc4nccc(-c5cccc(N6CCOCC6)c5)n4)cc3)n2)cn1 | 2.35 µM (active) | – |
| CNCCn1c(=O)c2cc(OC)c(OC)cc2c2cnc3cc4c(cc3c21)OCO4 | 0.0191 µM (active) | – |
| CCC(=O)O[C@]1(C(=O)CO)CC[C@H]2[C@@H]3CCC4=CC(=O)CC[C@]4(C)[C@H]3CC[C@@]21C | – | 109% |
| CO[C@H]1/C=C/O[C@@]2(C)Oc3c(C)c(O)c4c(O)c(c5c(nc6cc(C)ccn65)c4c3C2=O)NC(=O)/C(C)=C\C=C\[C@H](C)[C@H](O)[C@@H](C)[C@@H](O)[C@@H](C)[C@H](OC(C)=O)[C@@H]1C | – | 116% |
| O=C(/C=C/c1ccc(/C=C/C(=O)Nc2ccc(C3=NCCN3)cc2)cc1)Nc1ccc(C2=NCCN2)cc1 | – | 115% [at 5.12 µM] |
| COc1ccnc2[nH]cc(C(=O)C(=O)N3CCN(C(=O)c4ccccc4)C[C@H]3C)c12 | – | 104% |
| CC(C)OC(=O)[C@H](C)N[P@](=O)(OC[C@H]1O[C@@H](n2ccc(=O)[nH]c2=O)[C@](C)(F)[C@@H]1O)Oc1ccccc1 | – | 80.8% |
| C=CCc1cccc(/C=N/NC(=O)CN2CCN(Cc3ccccc3)CC2)c1O | 23.5 µM (active) | – |
| C=CC(=O)Nc1ccc(F)c(-c2ncnc3[nH]cc(C(=O)OCC)c23)c1 | – | 115% |
| CC(=O)CC(c1ccccc1)c1c(O)c2ccccc2oc1=O (stereo not given) | – | 103% |
| C#CCN(C)CC1=Cc2ccccc2Oc2ccccc21 | – | 115% |
